The values below come from PubChem BioAssay (NCI).

Some test systems named below: HCT-15 colon; HT29 colon; SNB-75 CNS; SNB-19 CNS; PC-3 prostate; SK-MEL-5 melanoma; UACC-62 melanoma; LOX IMVI melanoma; SK-MEL-28 melanoma; U251 CNS.
Common to all, as to test: NCI-60 one-dose screen, 48 h (100 = growth as untreated, 0 = no growth, -100 = all killed)
What all share (conditions): 10 µM unless noted

The panel holds about 83,000 compounds, 20% with a hit somewhere; the sample as a whole holds those more often.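 96-well plates, one dose, 48 hours. Percent growth reported; active if below 10.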 A number with no mark means an inactive call. Calls of active or inactive are those of the source.

For `CC(=O)/C=C/c1ccc2c(c1)OCO2`, the growth was 99.7% with HCT-15 colon; 106% in the experiment on HT29 colon; 79.2% with SNB-75 CNS; 84.6% in the experiment with SNB-19 CNS; 95.8% with PC-3 prostate; 100% with SK-MEL-5 melanoma. Also, the growth is 90.2% in the experiment with UACC-62 melanoma, 109% in the experiment with LOX IMVI melanoma and 107% with SK-MEL-28 melanoma.

Regarding `CC(C)(NC(=O)O[C@@H]1CN2CCC1CC2)c1csc(-c2ccc(F)cc2)n1`, the growth is 102% in the experiment on HCT-15 colon; 104% with HT29 colon; 67.2% in the experiment on SNB-75 CNS; 97.9% with SNB-19 CNS; 99.5% in the experiment on PC-3 prostate; 99.2% in the experiment on SK-MEL-5 melanoma. The growth in the experiment on UACC-62 melanoma was 87.9%; in the experiment with LOX IMVI melanoma it was 90.5%; with SK-MEL-28 melanoma, 103%.

On to `C=C(C)[C@@]12OC3(/C=C/C=C/CCCCC)O[C@@H]1[C@@H]1[C@@H]4O[C@]4(CO)[C@@H](O)[C@]4(O)C(=O)C(C)=C[C@H]4[C@@]1(O3)[C@H](C)[C@H]2OC(=O)c1ccccc1`, for which the growth was 67.1% in the experiment on HCT-15 colon; 14.1% with HT29 colon; 56.6% with SNB-75 CNS; 92.8% with SNB-19 CNS; 53.2% with U251 CNS; 28.6% in the experiment on PC-3 prostate. For the same compound, the growth is 59.7% with UACC-62 melanoma, 50.9% with LOX IMVI melanoma and 81.5% in the experiment with SK-MEL-28 melanoma.

Take `O=C(CC1(O)C(=O)Nc2ccc(Br)cc21)c1ccc(C(=O)NCC2CCC3(CC2)OOC2(CCCCC2)OO3)cc1` (stereo unspecified): the growth with HCT-15 colon is 54.2%; in the experiment with HT29 colon, 47.2%; in the experiment with SNB-75 CNS it was 64.6%; in the experiment on SNB-19 CNS, 61.4%; in the experiment on U251 CNS it was 11.8%; with PC-3 prostate it was 38.9%. In addition, the figures for the growth with UACC-62 melanoma, in the experiment on LOX IMVI melanoma and in the experiment on SK-MEL-28 melanoma were 54.6%, 32.6% and 73.3%, respectively.

Take `O=C(CC1(O)C(=O)N(Cc2ccccc2)c2ccc(Br)cc21)c1ccc(C(=O)NCC2CCC3(CC2)OOC2(CCCCC2)OO3)cc1` (stereo unspecified): the growth is 2.73% (active) with HCT-15 colon; -65.5% (active) in the experiment with HT29 colon; 15% in the experiment with SNB-75 CNS; 56.1% in the experiment on SNB-19 CNS; -85.4% (active) in the experiment with U251 CNS; -36.3% (active) in the experiment with PC-3 prostate. The growth in the experiment with UACC-62 melanoma was 80.7%; in the experiment with LOX IMVI melanoma, -79.7% (active); in the experiment with SK-MEL-28 melanoma, 77.4%.

With `Cc1ccc(S(=O)(=O)F)cc1C(=O)O`, the growth is 102% in the experiment with HCT-15 colon; 100% in the experiment with HT29 colon; 76.8% in the experiment on SNB-75 CNS; 97.5% in the experiment with SNB-19 CNS; 110% with PC-3 prostate; 102% in the experiment on SK-MEL-5 melanoma. In addition, the growth is 109% in the experiment on UACC-62 melanoma, 102% in the experiment with LOX IMVI melanoma and 110% in the experiment on SK-MEL-28 melanoma.

For the compound `O=C1C=C(N2C3C4CCC(C4)C32)C(=O)C=C1c1ccccc1` (stereo unspecified), the growth with HCT-15 colon was 82.7%; in the experiment on HT29 colon, 108%; with SNB-75 CNS it was 65.4%; with SNB-19 CNS it was 91.4%; in the experiment on PC-3 prostate it was 81.7%; in the experiment on SK-MEL-5 melanoma, 95.9%. Further, the growth with UACC-62 melanoma was 80.6%; in the experiment on SK-MEL-28 melanoma, 91.7%.

On to `CCn1c2ccccc2c2cc(C(=O)c3cccc4c3CCCN4)ccc21`, for which the growth in the experiment on HCT-15 colon is 104%; with HT29 colon, 113%; in the experiment on SNB-75 CNS, 91.6%; in the experiment on SNB-19 CNS, 97.6%; in the experiment with U251 CNS, 106%; in the experiment on PC-3 prostate, 108%. Further, the growth with UACC-62 melanoma was 92.2%; with LOX IMVI melanoma, 94.4%; in the experiment on SK-MEL-28 melanoma, 103%.

For the compound `CC(=O)[O][Hg][c]1c(N)c(C)cc(C)c1F`, the growth in the experiment with HCT-15 colon is -14.2% (active); with HT29 colon, 10% (active); in the experiment on SNB-75 CNS, 32%; in the experiment on SNB-19 CNS, 112%; in the experiment with PC-3 prostate, 51.9%; in the experiment on SK-MEL-5 melanoma it was 41%. The growth in the experiment on UACC-62 melanoma was 27.8%; with LOX IMVI melanoma, -70.1% (active); in the experiment with SK-MEL-28 melanoma, -39.1% (active).

As for `CC(=O)c1ccc(C(=O)NCC2CCC3(CC2)OOC2(CCCCC2)OO3)cc1`, the growth with HCT-15 colon is 82.5%; in the experiment with HT29 colon it was 83.4%; in the experiment on SNB-75 CNS, 99.8%; in the experiment on SNB-19 CNS, 96.9%; in the experiment on U251 CNS, 64.4%; with PC-3 prostate it was 71%. Also, the growth is 80.9% in the experiment with UACC-62 melanoma, 35.3% in the experiment with LOX IMVI melanoma and 95.5% in the experiment on SK-MEL-28 melanoma.

`CCCc1cc(O)c2c3c(c(=O)oc2c1)CN(C)CC3`: the growth with HCT-15 colon was 23.2%; in the experiment with HT29 colon, 10.8%; in the experiment with SNB-75 CNS, -8.41% (active); with SNB-19 CNS, 44.4%; with U251 CNS it was 16.7%; with SK-MEL-5 melanoma it was 42.3%. Moreover, the growth was 37.8% in the experiment with UACC-62 melanoma, 30.9% in the experiment on LOX IMVI melanoma and 56.4% in the experiment on SK-MEL-28 melanoma.

`C/C(=C\c1ccn(-c2ccc(N)cc2C(F)(F)F)n1)[C@@H]1C[C@@H]2O[C@]2(C)CCC[C@H](C)[C@H](O)[C@@H](C)C(=O)C(C)(C)[C@@H](O)CC(=O)O1`: the growth in the experiment with HCT-15 colon is 14%; in the experiment with HT29 colon, 10.5%; in the experiment with SNB-75 CNS, -7.43% (active); in the experiment with SNB-19 CNS it was 21.5%; with U251 CNS it was 13.3%; with PC-3 prostate, 15.4%. In addition, the growth is 27.7% with UACC-62 melanoma, 26.4% with LOX IMVI melanoma and 63.2% with SK-MEL-28 melanoma.

For the compound `CCn1c2ccccc2c2cc(C(=O)c3ccc(C)c4ccccc34)ccc21`, the growth was 15.7% in the experiment with HCT-15 colon; -7.41% (active) in the experiment on HT29 colon; 51% in the experiment on SNB-75 CNS; 20.7% in the experiment with SNB-19 CNS; 10.3% with U251 CNS; 18.7% in the experiment with PC-3 prostate. Besides, the growth was 1.49% (active) with UACC-62 melanoma, 1.21% (active) with LOX IMVI melanoma and 17.9% with SK-MEL-28 melanoma.

As to `O=C(NCCN1CC1)C(=O)NCCN1CC1`, the growth in the experiment on HCT-15 colon is 95.2%; with HT29 colon it was 68.9%; in the experiment on SNB-75 CNS, 76%; in the experiment on SNB-19 CNS, 101%; in the experiment with PC-3 prostate, 93.2%; in the experiment on SK-MEL-5 melanoma, 94.6%. For the same compound, the growth with UACC-62 melanoma is 91.7%; with LOX IMVI melanoma, 80.2%; in the experiment with SK-MEL-28 melanoma it was 102%.

Turning to `CCCCCCCC(=O)OCC(=O)[C@]1(O)Cc2c(O)c3c(c(O)c2[C@@H](OC2CC(N)C(O)C(C)O2)C1)C(=O)c1c(OC)cccc1C3=O` (stereo partly specified), the growth in the experiment with HCT-15 colon was -61.5% (active); with HT29 colon it was -63.5% (active); in the experiment on SNB-75 CNS it was -79.5% (active); in the experiment on U251 CNS, -46.5% (active); in the experiment on PC-3 prostate it was -100% (active); with SK-MEL-5 melanoma, -91.2% (active). In addition, the values for the growth in the experiment on UACC-62 melanoma, in the experiment with LOX IMVI melanoma and in the experiment on SK-MEL-28 melanoma were -75.4% (active), -4.4% (active) and -84% (active), respectively.

As for `O=C(CC1(O)C(=O)Nc2ccc(Cl)cc21)c1ccc(C(=O)NCC2CCC3(CC2)OOC2(CCCCC2)OO3)cc1` (stereo unspecified), the growth was 49.1% in the experiment on HCT-15 colon; 15.1% with HT29 colon; -3.77% (active) in the experiment on SNB-75 CNS; 30.3% in the experiment with SNB-19 CNS; -54.2% (active) in the experiment with U251 CNS; -34.2% (active) in the experiment with PC-3 prostate. For the same compound, the growth with UACC-62 melanoma is 50.7%; in the experiment on LOX IMVI melanoma, 32.3%; in the experiment with SK-MEL-28 melanoma, 69.2%.

In the case of `COC(=O)C1OC(Oc2ccc(N(CCCl)CCCl)cc2)C(OC(C)=O)C(OC(C)=O)C1OC(C)=O` (stereo unspecified), the growth is 83.3% with HCT-15 colon; 80.7% in the experiment on HT29 colon; 59.2% in the experiment on SNB-75 CNS; 92.6% with SNB-19 CNS; 78% in the experiment with PC-3 prostate; 92.1% with SK-MEL-5 melanoma. Moreover, the growth in the experiment with UACC-62 melanoma is 79.6%; with LOX IMVI melanoma it was 77.2%; in the experiment with SK-MEL-28 melanoma, 83.5%.

As to `Cc1ccc(C(=O)NCCCOc2ccc(N)cc2Cl)cc1S(=O)(=O)F`, the growth in the experiment with HCT-15 colon is 89.4%; with HT29 colon, 101%; with SNB-75 CNS it was 75.1%; in the experiment on SNB-19 CNS, 95.1%; in the experiment with PC-3 prostate it was 105%; in the experiment with SK-MEL-5 melanoma, 97.2%. Further, the growth is 100% in the experiment on UACC-62 melanoma, 85.5% in the experiment on LOX IMVI melanoma and 104% in the experiment on SK-MEL-28 melanoma.

For the compound `CN1C(=O)C(=Cc2cn(CCCCCCn3c4ccccc4c(=O)c4ccccc43)c3ccccc23)C(=O)N(C)C1=O`, the growth in the experiment on HCT-15 colon was 92.1%; in the experiment with HT29 colon, 96.1%; with SNB-75 CNS it was 91.4%; with SNB-19 CNS it was 104%; in the experiment with U251 CNS, 99.2%; in the experiment on PC-3 prostate, 89.8%. Also, the growth in the experiment on SK-MEL-5 melanoma was 94.3%; in the experiment on SK-MEL-28 melanoma, 98%.

Turning to `O=C(CC1(O)C(=O)N(Cc2ccccc2)c2ccc(Cl)cc21)c1ccc(C(=O)NCC2CCC3(CC2)OOC2(CCCCC2)OO3)cc1` (stereo unspecified), the growth with HCT-15 colon is -14.1% (active); with HT29 colon, -69.7% (active); in the experiment with SNB-75 CNS, -61.7% (active); with SNB-19 CNS, 30.9%; in the experiment with U251 CNS it was -81.8% (active); in the experiment with PC-3 prostate it was -54.3% (active). Moreover, the values for the growth in the experiment with UACC-62 melanoma, in the experiment with LOX IMVI melanoma and in the experiment with SK-MEL-28 melanoma were 53%, -78.5% (active) and 58.5%, respectively.

In the case of `CC(C)=CC1C(C(=O)OCc2cccc(Oc3ccccc3)c2)C1(C)C` (stereo unspecified), the growth with HCT-15 colon is 98.9%; in the experiment with HT29 colon it was 86.5%; in the experiment on SNB-75 CNS it was 115%; in the experiment on SNB-19 CNS it was 98.4%; with U251 CNS, 98.6%; in the experiment on PC-3 prostate it was 92.8%. The growth with UACC-62 melanoma is 78.4%; in the experiment with LOX IMVI melanoma it was 93.4%; in the experiment on SK-MEL-28 melanoma it was 119%.

Turning to `Nc1ccc(OCCNS(=O)(=O)c2cccc(S(=O)(=O)F)c2)c(Cl)c1`, the growth is 93.4% with HCT-15 colon; 106% in the experiment on HT29 colon; 50.5% in the experiment with SNB-75 CNS; 96.6% in the experiment on SNB-19 CNS; 97.6% with PC-3 prostate; 97.1% with SK-MEL-5 melanoma. The figures for the growth in the experiment on UACC-62 melanoma, in the experiment on LOX IMVI melanoma and in the experiment on SK-MEL-28 melanoma were 93.2%, 94.2% and 88.8%, respectively.
